Measurements as given in PubChem BioAssay (NCI).
Compounds without any hit were thinned out: in the full panel of roughly 83,000, 20% have a hit.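 Negative percent growth values reflect cell death: -40 means 40% of the cells present at the start died, and -100 means all died.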 A number with no mark means an inactive call. Activity calls are given as the source filed them. The calls were made as follows: active = growth percent below 10; inactive = the rest.

Key:
Assay in all cases: NCI-60 one-dose screen, 48 h (100 = growth as untreated, 0 = no growth, -100 = all killed)
Conditions in all cases: 10 µM
[1] = system: EKVX NSCLC
[2] = system: SN12C renal
[3] = system: UO-31 renal
[4] = system: TK-10 renal
[5] = system: ACHN renal
[6] = system: CAKI-1 renal
[7] = system: A498 renal
[8] = system: CCRF-CEM leukemia
[9] = system: MOLT-4 leukemia
[10] = system: SR leukemia

COc1ccc(-c2ccc3cc(C(=O)Nc4ccc(O)c(C(=O)/C=C/c5cc(OC)c(OC)c(OC)c5)c4)ccc3c2)cc1
growth [1]: 101% | growth [2]: 92.6% | growth [3]: 59.6% | growth [4]: 100% | growth [5]: 96.3% | growth [6]: 86.6% | growth [7]: 91.2% | growth [8]: 53.8% | growth [9]: 69.6% | growth [10]: 60.3%

N#CSCC1CC(O)(c2ccccc2)CC(c2ccc(Cl)cc2)O1 (stereo unspecified)
growth [1]: 54% | growth [2]: 23.2% | growth [3]: 15.1% | growth [4]: -5.7% (active) | growth [5]: 48.3% | growth [6]: 44.5% | growth [8]: 15% | growth [9]: -11.5% (active) | growth [10]: 11.4%

O=C(CC(c1ccccc1)N1CCOCC1)c1ccccc1 (stereo unspecified)
growth [1]: 89.3% | growth [2]: 88.5% | growth [3]: 75.7% | growth [4]: 99.7% | growth [5]: 103% | growth [6]: 98.8% | growth [8]: 79.6% | growth [9]: 82.3% | growth [10]: -32.7% (active)

O=C1/C(=C\c2cn(C(=O)c3ccc(Cl)cc3)c3ccccc23)c2ccccc2N1C(=O)c1ccc(Cl)cc1
growth [1]: 70.7% | growth [2]: 80.8% | growth [3]: 64.4% | growth [4]: 55.3% | growth [5]: 63.3% | growth [6]: 73.8% | growth [7]: 81.1% | growth [9]: 61.5% | growth [10]: 56.1%

CCn1cc(C(=O)O)c(=O)c2cnc(N3CCCC3)nc21
growth [1]: 93.7% | growth [2]: 110% | growth [3]: 74.8% | growth [4]: 116% | growth [5]: 100% | growth [6]: 85.8% | growth [7]: 87.6% | growth [9]: 108% | growth [10]: 110%

CO/N=C(/C(=O)NC1C(=O)N2C(C(=O)O)=C(COC(N)=O)CSC12)c1ccco1 (stereo unspecified)
growth [1]: 99.4% | growth [2]: 104% | growth [3]: 83.3% | growth [4]: 104% | growth [5]: 98.3% | growth [6]: 91.3% | growth [7]: 102% | growth [9]: 111% | growth [10]: 106%

O=C1N=NC2=C1c1c3ccccc3c(O)n1CC2
growth [1]: 96.1% | growth [2]: 105% | growth [3]: 90% | growth [4]: 104% | growth [5]: 99.9% | growth [7]: 94.9% | growth [8]: 97.1% | growth [9]: 104% | growth [10]: 103%

CN(C)CCN=c1nc2c(c(N)n1-c1ccccc1)c(=S)n(-c1ccccc1)c(=S)n2-c1ccccc1
growth [1]: 39.8% | growth [2]: 52.3% | growth [3]: 3.1% (active) | growth [4]: 47.7% | growth [5]: 28.3% | growth [7]: 40.3% | growth [8]: -8.26% (active) | growth [9]: 3.92% (active) | growth [10]: 34.7%

COc1cccc(-c2cc(-c3cccc(NS(C)(=O)=O)c3)nc(N)c2C#N)c1O
growth [1]: 32.6% | growth [2]: 50.7% | growth [3]: 15.3% | growth [4]: 71.3% | growth [5]: 43.3% | growth [6]: -11.9% (active) | growth [8]: 12.3% | growth [9]: 35% | growth [10]: 24.6%

COc1cc(/C(=C2/O[C@@H]([C@H]3COC(C)(C)O3)[C@H]3OC(C)(C)O[C@@H]23)c2ccc3ccccc3c2)cc(OC)c1OC
growth [1]: 53.7% | growth [2]: 24.8% | growth [3]: 46.8% | growth [4]: 22.7% | growth [5]: 0.857% (active) | growth [6]: 38.7% | growth [8]: 82.2% | growth [9]: 62.4% | growth [10]: 51.4%

O=C(Nc1nc(-c2ccccc2Cl)cs1)c1cc(-c2ccc(Cl)cc2)nc2ccc(Cl)cc12
growth [1]: 73.9% | growth [2]: 30.3% | growth [3]: 28.4% | growth [4]: 98.4% | growth [5]: 36.9% | growth [6]: 81.7% | growth [8]: 28.4% | growth [9]: 18.4% | growth [10]: 12.9%

Cc1ccc(C(=O)Nc2cccc(F)c2)cc1NC(=O)C1(c2ncnc3[nH]ccc23)CC1
growth [1]: 91.8% | growth [2]: 91.2% | growth [3]: 51.6% | growth [4]: 132% | growth [5]: 98.8% | growth [7]: 105% | growth [8]: 87.9% | growth [9]: 72.7% | growth [10]: 87.9%

O=[P@@]1(c2ccccc2)O[C@H](COCc2ccccc2)[C@@H](OCc2ccccc2)[C@H](OCc2ccccc2)[C@H]1O
growth [1]: 70.7% | growth [2]: 82.9% | growth [3]: 90.5% | growth [4]: 76% | growth [5]: 78.7% | growth [6]: 72.8% | growth [8]: 92.3% | growth [9]: 94.3% | growth [10]: 103%

COc1ccc(OC)c2c1C(=O)CC2C (stereo unspecified)
growth [1]: 98.7% | growth [2]: 99.3% | growth [3]: 83.7% | growth [4]: 118% | growth [5]: 113% | growth [6]: 97.6% | growth [8]: 101% | growth [9]: 112% | growth [10]: 113%

COc1ccc(NC2=NC(C)(CO)CS2)cc1 (stereo unspecified)
growth [1]: 106% | growth [2]: 91.1% | growth [3]: 77.7% | growth [4]: 110% | growth [5]: 96.7% | growth [7]: 94.2% | growth [8]: 89.6% | growth [9]: 96.7% | growth [10]: 126%

CC12O[C@H](C[C@@H](OC(=O)c3ccccc3)[C@H]1O)n1c3ccccc3c3c4c(c5c6ccccc6n2c5c31)C(=O)NC4=O
growth [1]: 36.4% | growth [2]: 33% | growth [3]: -13.9% (active) | growth [4]: 7.3% (active) | growth [5]: 39.4% | growth [7]: -25.6% (active) | growth [8]: 64% | growth [9]: 64.3%

O=C1c2ccc3c4c(ccc(c24)C(=O)N1CCNCc1ccccc1)C(=O)N(CCNCc1ccccc1)C3=O
growth [1]: -65.6% (active) | growth [2]: -47.3% (active) | growth [3]: -59% (active) | growth [4]: 63.4% | growth [5]: 85.4% | growth [6]: -56.2% (active) | growth [8]: -6.55% (active) | growth [9]: -9.12% (active) | growth [10]: -8.22% (active)

COc1ccc(OC)c(/C=C/c2nc(SC)n(-c3ccc(Cl)cc3)n2)c1
growth [1]: 61.4% | growth [2]: 80.3% | growth [3]: 39.6% | growth [4]: 92.3% | growth [5]: 67.9% | growth [6]: 64.5% | growth [8]: 71.4% | growth [9]: 73% | growth [10]: 41.5%

CC1(C)CCC(=NNC(N)=S)CC1
growth [1]: 90% | growth [2]: 105% | growth [3]: 83.9% | growth [4]: 75.9% | growth [5]: 99.7% | growth [6]: 96.2% | growth [8]: 30.3% | growth [9]: 99.8% | growth [10]: 116%

Cc1cc(N(CCCNc2ccnc3cc(Cl)ccc23)Cc2ccc3c(c2)OCO3)nc(N2CCCCC2)n1
growth [1]: 2.19% (active) | growth [2]: 23.4% | growth [3]: -61.9% (active) | growth [4]: -35.3% (active) | growth [5]: -37.7% (active) | growth [7]: -18.8% (active) | growth [8]: -5.28% (active) | growth [9]: -27.1% (active)

CC(C)=NNc1ncnc2c1ncn2C1OC(CO)C(O)C1O (stereo unspecified)
growth [1]: 43.7% | growth [2]: 20.5% | growth [3]: -3.29% (active) | growth [4]: 57.5% | growth [5]: 12.3% | growth [6]: -19% (active) | growth [8]: 35.9% | growth [9]: 56.4% | growth [10]: 14.4%

CCN(CCCCCCN1CC(=O)N(CCCCCCN(CC)Cc2ccccc2OC)CC1=O)Cc1ccccc1OC
growth [1]: 72.9% | growth [2]: 93.9% | growth [3]: 91.9% | growth [4]: 87.6% | growth [5]: 110% | growth [6]: 90.3% | growth [9]: 42.7% | growth [10]: 39.3%

CCOC(=O)C(=Cc1ccc(Br)cc1)C(=O)OCC
growth [1]: 50.5% | growth [2]: -21% (active) | growth [3]: -85.7% (active) | growth [4]: 8.18% (active) | growth [5]: -81% (active) | growth [7]: -12.6% (active) | growth [8]: -29.1% (active) | growth [9]: -8.75% (active) | growth [10]: -42% (active)

CN1CCC(CNc2cc(C3(C(=O)Nc4cc(C(=O)Nc5ccc(Cl)c(C(F)(F)F)c5)ccc4F)CC3)ncn2)CC1
growth [1]: 46.7% | growth [2]: 78.8% | growth [3]: 7.95% (active) | growth [4]: 84.5% | growth [5]: 20.1% | growth [7]: 96% | growth [8]: -23.9% (active) | growth [9]: -37.5% (active) | growth [10]: -26.7% (active)

Cc1cc(Cl)nc(N(CCCNc2ccnc3cc(Cl)ccc23)Cc2cccs2)n1
growth [1]: 36.4% | growth [2]: 33% | growth [3]: 5.57% (active) | growth [4]: 28.4% | growth [5]: 25.8% | growth [7]: 19.6% | growth [8]: 2.62% (active) | growth [9]: -17.6% (active) | growth [10]: -21.3% (active)

COc1ccc2c(c1)C(=O)c1c-2c(=O)n(CCCN(C)C)c2cc(OC)c(OC)cc12
growth [1]: 113% | growth [2]: 53.1% | growth [3]: 64.6% | growth [4]: 102% | growth [5]: 31.9% | growth [7]: 85.5% | growth [8]: 15.4% | growth [9]: 13.8%

Cc1cc(O)c(C(C)(C)C)cc1Sc1cc(C(C)(C)C)c(O)cc1C
growth [1]: 40.7% | growth [2]: 58.2% | growth [3]: 37.5% | growth [4]: 81% | growth [5]: 60.7% | growth [6]: 32.3% | growth [8]: 18.2% | growth [9]: 1.49% (active) | growth [10]: -33.1% (active)

CC(C)=CCc1cc(O)cc2c1OC(C=C(C)C)C1=C2C(=O)C2=C(NCCS2(=O)=O)C1=O (stereo unspecified)
growth [1]: -1.26% (active) | growth [2]: -59% (active) | growth [3]: 67.3% | growth [4]: 106% | growth [5]: 26.2% | growth [7]: 50.2% | growth [8]: 1.9% (active) | growth [9]: -34.5% (active) | growth [10]: 1.49% (active)

CCCCCCCCCCCC[n+]1ccc(C(N)=O)cc1
growth [1]: 22.2% | growth [2]: 12.3% | growth [3]: 64.4% | growth [4]: -28% (active) | growth [5]: 87.5% | growth [7]: 78.9% | growth [8]: 13% | growth [9]: 13.6%

COc1cc(C(=O)N2CCN(c3ccccc3OC)CC2)c(N)cc1OCCCN1CCN(c2ccccc2OC)CC1
growth [1]: 83.2% | growth [2]: 98.6% | growth [3]: 62.4% | growth [4]: 113% | growth [5]: 88.8% | growth [7]: 117% | growth [8]: 4.33% (active) | growth [9]: 53.8% | growth [10]: 67.7%
